Screening results (PubChem BioAssay)
TGFb inhibitor – TGF-b pathway inhibition; HepG2 CAGA-GFP TGF-b/SMAD3 reporter, GFP fluorescence, 18 h; TGF-beta stimulated, 500 pg/mL final; Potency, µM (top dose mostly 46.1 µM), inactives show at the highest dose activity, negative = inhibition, actives largely listed as inhibitors; hit rate 1.2% among 410,000; note: potency is the fitted concentration of half-maximal effect; % is set by controls: 0 for no effect and ±100 for the full control effect; nearly all actives have a fitted effect of over 65% in size
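Read-out: total well GFP (ex488/em500-530) summed from mean per-cell fluorescence. Cells: HEPG2 CAGA-GFP, 1% FBS DMEM, 18 h at 37 degrees C with 500 pg/mL final TGF-beta. Unstimulated wells served as the full-inhibition control; stimulated DMSO wells = 0%.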
CtBP-E1A blk – blocks the CtBP interaction with E1A. AID 651724. activity change, % (test concentration not listed). hit rate 0.49% among 340,000. AlphaScreen GST-E1A/His-CtBP binding, 1536-well; hits give low values; in the data active = activity change below about -65%; inconclusive = mostly about -30% to -63%; note: % is set by controls: 0 for no effect and ±100 for the full control effect
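Protein mix (5X: 125 nM each GST-E1A, His-CtBP) was incubated with pinned compound 2 h at 37 deg C in dark, in 50 mM Tris pH 8.0 buffer with 300 mM NaCl. Glutathione donor and nickel acceptor beads followed; AlphaScreen signal read after 1 h.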
ATXN2 expr inh – ATXN2 expression inhibition. hit rate 0.72% among 360,000. Potency, µM (doses to about 57 µM), for the others: top-dose activity change, negative = inhibition, most hits filed as inhibitors. HEK-293 ATXN2-luciferase reporter, luminescence, 24 h; note: potency is the fitted concentration of half-maximal effect; % is set by controls: 0 for no effect and ±100 for the full control effect; nearly all actives have a fitted effect of over 55% in size
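qHTS (up to 57 uM final) was run with 24 h compound exposure of reporter cells at 37 °C. Each well was multiplexed: SteadyGlo luminescence measured ATXN2-luciferase expression after a fluorogenic Gly-Phe-AFC viability readout (25 uM final).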
HepG2 viability – HepG2 cytotoxicity, counter-screen for TGF-b inhibitors; HepG2 CAGA-GFP viability, ATP luminescence, 18 h; Potency, µM (doses to about 46.1 µM), for inactives: at the highest dose activity change, negative = cytotoxicity, actives largely listed as cytotoxic; hit rate 0.76% among 410,000; AID 588856; note: potency is the fitted concentration of half-maximal effect
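HepG2 CAGA-GFP cells (1000/well, DMEM with 1% FBS) received compound, then TGF-beta at 500 pg/mL final, and were incubated 18 hours at 37 degrees C. Viability was read by CellTiter-Glo luminescence. Media-only wells were set as complete cell-killing and DMSO as no toxicity.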
Six1-Eya2 inh – inhibitors of human Six1/Eya2 interaction | Q15475+O00167 | AlphaScreen GST-Six1/His-Eya2 binding, biochemical; hits give low values | activity change, % (concentration not given with the values) | hit rate 0.56% among 360,000 | AID 651725; in the data active = activity change below about -65%; inconclusive = mostly about -30% to -63%; note: % is set by controls: 0 for no effect and ±100 for the full control effect
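GST-Six1 + His-Eya2 (5X stock: 250/500 nM); Tris pH 8.0, 300 mM NaCl, 0.05% BSA, 0.02% Tween 20; GSH donor/Ni acceptor beads; 1 h 37 °C dark; AlphaScreen readout.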
S2 tox – cell viability loss in ATXN counter-screen; AID 651635; Potency, µM (titrated, usually from 56.7 µM), most hits filed as cytotoxic; S2 cells (HEK-293 line with an ATXN2-luciferase reporter) viability, CellTiter-Fluor protease fluorescence, 24 h; hit rate 0.49% among 400,000; note: potency is the fitted concentration of half-maximal effect; nearly all actives have a fitted effect of over 40% in size
* marks the source's active call; other numbers are inactive results; i = inactive; ? = inconclusive; . = no result shown; [ ] = dose if it differs, or a comment. Shown are actives, neighbours in structure and some others; about 2.8% of the full set was active somewhere. Unless noted, calls come from the whole dose curve; as a rule, active = well fitted curve in the direction sought with a large enough effect; inconclusive = small, poorly fitted or top-dose-only effect, or another doubt; inactive = no such curve, though single readings can be large; an effect the other way counts as inactive or inconclusive.

SMILES	TGFb inhibitor	CtBP-E1A blk	ATXN2 expr inh	HepG2 viability	Six1-Eya2 inh	S2 tox
CCN(CC)c1ccccc1/C=C/[n+]1ccc(CCCCI)c2ccccc21	?	.	.	-27.9%	.	.
O=C(NCc1ccccn1)c1cnn(-c2ncc3c(n2)-c2ccccc2CC3)c1C1CC1	.	.	.	.	.	i
Cc1cccc(NC(=O)c2ccc([N+](=O)[O-])o2)n1	?	6.7	-21.5%	25.1µM*	-2.4	?
O=C(NC1CC1)[C@@H]1C[C@@H](Sc2nc3ccccc3[nH]2)CN1CC1CCCCC1	.	.	.	.	.	i
CCN(CC)c1ccc(NC(=O)C2COc3ccc(OC)cc3C2)c(C)c1 (configuration not stated)	8.91µM*	.	?	-33.5%	.	?
Cc1ccc(CSc2nc(-c3ccccc3C)nc3c2Cc2c(CO)cnc(C)c2O3)cc1	-25.2%	.	?	-25.4%	.	.
CC(C(=O)O)N1C(=O)/C(=C/C=C/c2ccco2)SC1=S (configuration not stated)	-14.9%	-6.5	0.1%	12.8%	-74.0*	i
Cn1c(=O)c(Nc2ccc(O)cc2)c2c3c(cccc31)C(=O)c1ccccc1-2	0.0%	-73.3*	-20.9%	-8.8%	-76.8*	?
S=c1nc2ccccc2c2nc(-c3ccccc3Br)[nH]n12	0.0%	-7.5	25.1µM*	-2.5%	-16.5	?
COc1ccc(C(=O)c2[nH]c(N)c(C(=O)NCCc3c[nH]c4ccccc34)c2-c2ccccc2Br)cc1	.	1.1	?	.	-12.9	.
NS(=O)(=O)c1ccc2c(c1)C(=NO)c1cc(S(N)(=O)=O)ccc1-2	2.2%	-12.8	-2.6%	0.3%	-10.4	i
O=S(=O)(NCC(c1ccccc1)N1CCC(O)CC1)c1ccc(Cl)cc1 (configuration not stated)	-0.2%	4.0	-4.5%	-41.0%	2.3	i
CCN(CC)CCNc1ccc(C)c2sc3ccc(O)cc3c(=O)c12	?	?	?	14.1µM*	?	.
Cc1ccc(S(=O)(=O)/N=C2/C=C(Sc3ncn[nH]3)C(=O)c3ccccc32)cc1	1µM*	34.5	?	2µM*	?	?
CCOC(=O)C1=C(C)OC(=Cc2ccccc2)C1=O	-4.9%	-7.1	.	0.5%	1.2	i
CCN(CC)S(=O)(=O)c1cc([N+](=O)[O-])ccc1NNC(=O)Nc1ccc(Cl)c(Cl)c1	7.08µM*	-4.5	?	-2.5%	-16.8	.
Cc1ccc(-n2c(-c3ccc(Br)cc3)c[n+]3c2CCc2ccc4cccnc4c2-3)cc1	3.16µM*	-12.7	5.01µM*	8.91µM*	-11.3	14.1µM*
CC(=O)N1c2ccc(S(=O)(=O)N3CCCCCC3)cc2CC1C(=O)NC(C)C (configuration not stated)	-20.7%	.	15.7%	-3.1%	.	i
O=C(Cn1cc(S(=O)(=O)N2CCN(c3ccccc3F)CC2)c2ccccc2c1=O)Nc1cccc(C(F)(F)F)c1	?	.	-10.5%	-30.0%	.	?
O=C(Nc1cccc(Cl)c1)C1CCCN(c2nn3cc(-c4ccc(F)cc4)nc3s2)C1 (configuration not stated)	-6.9%	.	.	-25.7%	.	.
Cc1ccc(S(=O)(=O)/N=C2\C(=O)c3ccccc3C([O-])=C2n2cc[n+](CCC(C)C)c2)cc1	3.98µM*	2.5	?	7.08µM*	-3.4	i
CC1CCCCN1C(=O)CSc1c2c(nc3cc(Cl)ccc13)CCCC2 (configuration not stated)	?	.	.	-27.3%	.	.
CCOC(=O)C1=C(c2ccccc2)N=c2s/c(=C\c3ccc(O)cc3)c(=O)n2C1c1cccs1 (configuration not stated)	?	-13.0	28.2µM*	-89.3%	-8.3	?
